From the supplement of paper PMC7695840
Counter-ions that a name gives are not always drawn.

Each compound was assayed on Staphylococcus aureus MW2 (mecA+) (assay: normalized DsRed fluorescence (growth of mecA+ strain) (fraction of control range); higher = more growth of mecA+ strain). Conditions: compound concentration: 150 uM; cefoxitin: subinhibitory; fluorescent label: DsRed.
How it was run: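 Two pre-induced S. aureus MW2 strains, one with the gene labeled by DsRed and one lacking it labeled by GFP, were mixed 1:1 in LB with a subinhibitory antibiotic dose set daily. The mix went at 5 µL/well onto 150 μM compound (1.5% DMSO) in 1536-well plates, single replicate, and grew unshaken 20 h at 37 °C, 90% humidity. DsRed (540/590) and GFP (485/520) values were scaled per plate between single-strain control medians, and plates with high untreated ratios or rows with DsRed/GFP >10 were left out.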

Row | SMILES | normalized DsRed fluorescence
1 | N#Cc1ccc2[nH]cc(CCCCN3CCN(c4ccc5oc(C(N)=O)cc5c4)CC3)c2c1 | 0.987
2 | Oc1ncnc2[nH]ncc12 | 0.531
3 | COCCCC/C(=N\OCCN)c1ccc(C(F)(F)F)cc1 | 0.562
4 | Nc1ccc(S(=O)(=O)Nc2ncccn2)cc1 | 0.718
5 | CCN(CC)CCCC(C)Nc1ccnc2cc(Cl)ccc12 (centres undefined) | 0.443
6 | NS(=O)(=O)c1cc(C2(O)NC(=O)c3ccccc32)ccc1Cl (centres undefined) | 0.584
7 | CCCCC(=O)O[C@]1(C(=O)CO)CC[C@H]2[C@@H]3CCC4=CC(=O)CC[C@]4(C)[C@H]3[C@@H](O)C[C@@]21C | 0.447
8 | CC(C)(C)NCC(O)COc1cccc2c1CC(O)C(O)C2 (centres undefined) | 0.671
9 | CO[C@H]1C[C@@H]2CC[C@@H](C)[C@@](O)(O2)C(=O)C(=O)N2CCCC[C@H]2C(=O)O[C@H]([C@H](C)C[C@@H]2CC[C@@H](OC(=O)C(C)(CO)CO)[C@H](OC)C2)CC(=O)[C@H](C)/C=C(\C)[C@@H](O)[C@@H](OC)C(=O)[C@H](C)C[C@H](C)/C=C/C=C/C=C/1C [Temsirolimus (Torisel)] | 1.96
10 | C[n+]1ccccc1C=NO | 0.637
11 | C[C@@H]1C[C@H]2[C@@H]3CCC4=CC(=O)C=C[C@]4(C)[C@@]3(Cl)[C@@H](O)C[C@]2(C)[C@@]1(OC(=O)c1ccco1)C(=O)CCl | 1.18
12 | Cc1cc2c(cc1CC(=O)c1sccc1S(=O)(=O)Nc1onc(C)c1Cl)OCO2 | 0.293
13 | C[N+](C)(C)C[C@H](O)CC(=O)[O-] | 0.508
14 | CCCc1nn(C)c2c(=O)[nH]c(-c3cc(S(=O)(=O)N4CCN(C)CC4)ccc3OCC)nc12 | 0.655
15 | CC(C)[C@H](N)C(=O)OCCOCn1cnc2c(=O)nc(N)[nH]c21 [Valaciclovir HCl] | 0.782
16 | CN(C)CCc1c[nH]c2ccc(CS(=O)(=O)N3CCCC3)cc12 | 1
17 | Cc1c(OCC(F)(F)F)ccnc1C[S+]([O-])c1nc2ccccc2[nH]1 (centres undefined) [Lansoprazole] | 0.553
18 | Nc1c(Br)cc(Br)cc1CN[C@H]1CC[C@H](O)CC1 [Ambroxol HCl] | 0.849
19 | CC(=O)OCC(=O)[C@@]1(O)CC[C@H]2[C@@H]3CCC4=CC(=O)CC[C@]4(C)[C@H]3[C@@H](O)C[C@@]21C | 0.595
20 | Nc1ccc(S(=O)(=O)c2ccc(N)cc2)cc1 | 0.89

Row | SMILES | normalized DsRed fluorescence
21 | NS(=O)(=O)c1cc(Cl)c(Cl)c(S(N)(=O)=O)c1 [Dichlorphenamide (Diclofenamide)] | 0.653
22 | O=C(O)COCCN1CCN([C@H](c2ccccc2)c2ccc(Cl)cc2)CC1 | 0.775
23 | Cn1c(=O)c2c(ncn2CC2OCCO2)n(C)c1=O | 1.05
24 | S=c1[nH]cnc2nc[nH]c12 | 0.762
25 | CN(C(=O)C(Cl)Cl)c1ccc(OC(=O)c2ccco2)cc1 | 0.938
26 | O=C1CN2Cc3c(ccc(Cl)c3Cl)N=C2N1 | 0.896
27 | C[C@]12C=CC(=O)C=C1CC[C@@H]1[C@@H]2C(=O)C[C@@]2(C)[C@H]1CC[C@]2(O)C(=O)CO | 0.647
28 | O=C(CCCN1CCC(O)(c2ccc(Br)cc2)CC1)c1ccc(F)cc1 | 1.21
29 | OC(CCN1CCCCC1)(c1ccccc1)C1CCCCC1 (centres undefined) | 0.789
30 | CC(C)NCC(O)COc1ccc(COCCOC(C)C)cc1 (centres undefined) | 0.658
31 | CN(CCOc1ccc(CC2SC(=O)NC2=O)cc1)c1ccccn1 (centres undefined) | 0.876
32 | COCCCOc1ccnc(C[S+]([O-])c2nc3ccccc3[nH]2)c1C (centres undefined) | 0.865
33 | COc1ccc(-c2cc(=O)c3c(O)cc(O[C@@H]4O[C@H](CO[C@@H]5O[C@@H](C)[C@H](O)[C@@H](O)[C@H]5O)[C@@H](O)[C@H](O)[C@H]4O)cc3o2)cc1O [Diosmin] | 1.27
34 | COc1ccc(CNc2nc(N3CCC[C@H]3CO)ncc2C(=O)NCc2ncccn2)cc1Cl [Avanafil] | 0.718
35 | COc1cc2c3cc1Oc1cc(ccc1O)C[C@@H]1c4c(cc(OC)c(O)c4Oc4ccc(cc4)C[C@@H]3N(C)CC2)CC[N+]1(C)C | 0.607
36 | COc1ccc(-c2ccc3cc(C(=O)O)ccc3c2)cc1C12CC3CC(CC(C3)C1)C2 | 0.97
37 | Cn1cnc2c1c(=O)[nH]c(=O)n2C | 0.469
38 | O[C@H]1[C@H](O)[C@@H](O)[C@H](O)[C@@H](O)[C@H]1O | 0.698
39 | C[C@H]1C[C@H]2[C@@H]3CCC4=CC(=O)C=C[C@]4(C)[C@@]3(F)[C@@H](O)C[C@]2(C)[C@@]1(O)C(=O)CO [Betamethasone (Celestone)] | 1.3
